# Test results taken from PubChem BioAssay (NCI).
# The panel holds about 83,000 compounds, 20% with a hit somewhere; the sample as a whole holds those more often.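 A percent growth of 40 corresponds to 60% growth inhibition; 0 means no net growth; -100 means all cells died. Active threshold: below 10.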 A number with no mark means an inactive call. The source made the active and inactive calls.
# Experiments:
# Experiment in all cases: NCI-60 one-dose screen, 48 h (100 = growth as untreated, 0 = no growth, -100 = all killed)
# Settings in all cases: 10 µM unless noted
# [1] = tested on: T-47D breast
# [2] = tested on: BT-549 breast
# [3] = tested on: MDA-MB-435 melanoma
# [4] = tested on: SW-620 colon
# [5] = tested on: MCF7 breast
# [6] = tested on: HCT-116 colon
# [7] = tested on: HCC-2998 colon
# [8] = tested on: KM12 colon
Structure (SMILES),growth [1],growth [2],growth [3],growth [4],growth [5],growth [6],growth [7],growth [8]
COc1ccc(-c2nnc(SCC(=O)Nc3ccc(/C(C)=N\O)cc3)n2-c2ccccc2)cc1OC,68%,65.2%,104%,115%,69.2%,69.2%,94%,106%
COc1cccc(/C=C2\COc3ccc(O)cc3C2=O)c1,47.5%,78%,52.8%,18.1%,4.96% (active),32.8%,115%,43.7%
COc1cc2oc(-c3cccc(NC(=O)c4ccc5c(c4)OCO5)c3)cc(=O)c2c(OC)c1OC,26.3%,41.4%,53.3%,64%,43.6%,35.5%,53.1%,51.3%
Cc1c(N2CN3C[C@H](C)N4CN(c5c(C)n(C)n(-c6ccccc6)c5=O)CN5C[C@@H](C)N(C2)C3C54)c(=O)n(-c2ccccc2)n1C (some centres not stated),105%,113%,105%,103%,94.9%,96.9%,106%,104%
Cc1ccc(C)n1/C=C/n1c(C)ccc1C,90.5%,91%,91.9%,110%,106%,104%,95%,109%
COc1ccc2cc(-c3cnc4nonc4n3)ccc2c1,15.5%,56.3%,-14.9% (active),26.9%,15.7%,18.3%,59.3%,23.1%
O=C(CCCCCCN1CC(=O)N2[C@@H](c3ccc(Cl)cc3)c3[nH]c4ccccc4c3C[C@H]2C1=O)NO,42.1%,77.2%,53.9%,62.9%,46.2%,38.6%,81.2%,75.1%
COc1cc(C2=NN(C(C)=O)C(c3ccc(N(C)C)cc3)C2)cc(OC)c1OC (configuration not stated),86.6%,94.4%,94.9%,94.9%,93.1%,86.9%,102%,95.4%
C=CC1(C)C(O[Si](C)(C)C(C)(C)C)CC2C3OC(=O)NC31c1cccc3c1[C@H](C(=O)N3C)C2(C)C (some centres not stated),23.8%,53.8%,56.2%,64.6%,27.7%,38.6%,69.1%,50.5%
CC(CN)[C@@H]1CC[C@]2(CO)CC[C@]3(C)[C@H](CC[C@@H]4[C@@]5(C)CCC(N)C(C)(C)[C@@H]5CC[C@]43C)[C@@H]12 (some centres not stated),6% (active),44.9%,-29.2% (active),-75.7% (active),-71.2% (active),-81.2% (active),-77.5% (active),-73.5% (active)
COC(=O)c1nc(-c2ccccc2)oc1S(=O)(=O)N1CCC(C(N)=O)CC1,36%,76.2%,59.5%,25.4%,32%,43.9%,104%,87.8%
CN(C)c1ccc(C(=NO)c2ccc(N(C)C)cc2)cc1,45.8%,53.4%,-43.2% (active),13.4%,32.6%,18.5%,58.6%,13.6%
NS(=O)(=O)c1ccc(N/C=C/C(=O)c2cc3ccccc3oc2=O)cc1,89.1%,95.5%,100%,95.5%,68.8%,97.1%,109%,98.2%
COc1ccc(Cn2cc(C(=O)N=Nc3c(O)[nH]c4c(Cl)cccc34)nn2)cc1,100%,111%,101%,99.7%,84.3%,91.6%,99.3%,107%
CCCCCCCCNc1cc2c3c(c1)CCCN3CCC2,13.4%,20%,9.1% (active),9.22% (active),24.3%,5.39% (active),11.8%,5.45% (active)
O=C1/C(=C/c2ccccc2[N+](=O)[O-])COc2ccc(O)cc21,18%,26.7%,-34.2% (active),-57.8% (active),10.9%,-13.8% (active),29%,25.4%
N#C/C(=C\c1ccc(Cl)cc1Cl)C(=O)Nc1ncc(Cc2ccc(Cl)c(Cl)c2)s1,58.5%,111%,60.8%,62.6%,84%,–,87%,80.1%
Cc1ccc(/C=C(\C#N)C(=O)Nc2ncc(Cc3cc(Cl)ccc3Cl)s2)o1,51.1%,65.4%,30.4%,53.4%,49.6%,–,29.7%,27%
COc1cc(-c2nc(SCCC(C)C)nc(N3CCOCC3)c2C#N)cc(OC)c1OC,13.9%,79.9%,85.6%,27.7%,58.9%,–,91.7%,38%
CCCCC(=O)Nc1ncc(Cc2ccccc2Cl)s1,34.1%,47.1%,-31.8% (active),24.5%,17.8%,21.2%,52.6%,25.2%

Structure (SMILES),growth [1],growth [2],growth [3],growth [4],growth [5],growth [6],growth [7],growth [8]
CCOC(=O)C/C(=N\Nc1cc(=O)[nH]c2ccc(Cl)cc12)C(=O)OCC,102%,99.3%,102%,93.8%,96.5%,100%,97.4%,102%
Cn1cccc1/C=C1\C(=O)Nc2ccccc21,18.2%,89.6%,103%,99.5%,12.3%,–,48.8%,21.8%
Cc1ccccc1CNc1c2ccccc2nc2ccccc12,24.6%,55.9%,23.9%,13.8%,6.93% (active),–,16.2%,16.9%
CC1(C)CC2=C3C=C[C@@H]4[C@@]5(C)CC[C@H](O)C(C)(C)[C@@H]5CC[C@@]4(C)[C@]3(C)CC[C@@]2(C(=O)O)CC1=O,42.2%,36.7%,39.4%,43.8%,31.9%,–,70.3%,42.6%
CCC(C)Nc1ccc(NC(C)CC)cc1 (configuration not stated),79.7%,85.4%,95.3%,106%,47.2%,28.2%,80.2%,112%
CC(=O)c1c(Nc2ccc(F)c(F)c2F)[nH]c2c(F)cc(F)cc2c1=O,-14.3% (active),2.13% (active),-14.4% (active),7.98% (active),0.843% (active),–,7.96% (active),2.32% (active)
CCCCCCCCn1ccc2cc(NC(=O)Cn3cc(CN4CCOCC4)nn3)ccc21,93.4%,78.2%,99.7%,97.4%,89.5%,–,113%,93.3%
COC(=O)c1ccc2c(c1)c1c(C)c3ccncc3c(C)c1n2C,29.7%,43.5%,28.3%,21%,8.59% (active),–,61.5%,23.2%
O=c1nc(Nc2nc3ccccc3s2)[nH]c(=O)c2ccccc12,78.9%,97.5%,99.9%,101%,92.2%,–,98.4%,98.5%
CCCCCCCCn1ccc2cc(NC(=O)Cn3cc(CN4CCCCCC4)nn3)ccc21,-47.4% (active),96.8%,-85.3% (active),-78.3% (active),-23.2% (active),–,-80.9% (active),-27.8% (active)
COC(=O)C1=C(C(=O)Nc2cccnc2)C2OC1(C(Cc1ccccc1)Oc1ccccc1)C1OC21 (configuration not stated),-46.7% (active),61.5%,77.8%,-64.9% (active),24.9%,-46.3% (active),105%,96.8%
COc1ccc(Nc2ncccc2NC(=O)c2cn(Cc3cccc(Oc4ccccc4)c3)nn2)cc1OC,49.2%,73%,4.74% (active),73%,48.5%,80.7%,88.1%,57.6%
NC(=O)c1c(NC(=O)c2ccc(Cl)cc2)sc2c1CCC(=O)C2,35.9%,25.1%,94.5%,12.7%,57.8%,8.72% (active),104%,42.1%
CC/C=C1/C(=O)C=C[C@@H]1C/C=C\CCCC(=O)OC,62.4%,16.6%,4.2% (active),14.9%,15.6%,-59.6% (active),114%,17.1%
CNC(=O)c1c(NC(=O)c2ccc(C(C)(C)C)cc2)sc2c(CN(C)C)c(O)ccc12,-3.98% (active),71.9%,-85% (active),-85.8% (active),-43.2% (active),–,-83.6% (active),-79.6% (active)
C=CCn1c(SCC(=O)Nc2ccc(C(=O)/C=C/c3ccc(OC)cc3)cc2)nnc1-c1ccccc1,57.3%,43.8%,49%,97.7%,20%,9.87% (active),102%,82.6%
CCN(CC)c1ccc(/C=N/NC(=O)c2ccc(Nc3ccnc(C(F)(F)F)c3)cc2)c(O)c1,-2.74% (active),-2.72% (active),17.5%,41.5%,13.9%,–,38.3%,24.6%
CC(C(=O)O)n1c(O)c(C=Nc2cccnc2)sc1=S (configuration not stated),81.2%,89.2%,100%,102%,86.7%,–,111%,98.7%
COc1ccc2nc3ccccc3c(NCc3ccc(F)cc3)c2c1,36.5%,35%,23.9%,14.7%,-27.7% (active),–,-77.6% (active),28.7%
CCN1C(=S)N(CC)C2C1NC(=S)N2/N=C/C=C/c1ccccc1OC (configuration not stated),59.4%,13.5%,-42.8% (active),23.8%,17.9%,–,11.6%,15%

Structure (SMILES),growth [1],growth [2],growth [3],growth [4],growth [5],growth [6],growth [7],growth [8]
Cc1ccc(-c2nc(C#N)c(S(=O)(=O)NCCO)o2)cc1,43.1%,64.7%,68.5%,33.8%,37.9%,–,98.1%,88%
Cc1ccc(C)c(-n2c(-c3ccc(Br)cc3)csc2=NC(=O)c2ccccc2F)c1,41.3%,28.7%,67.2%,69.6%,59.1%,22.9%,117%,60.8%
CC1(C)O[C@H]2OC3CCC(=O)CC3(O)[C@H]2O1 (some centres not stated),91.8%,104%,112%,105%,108%,95.1%,98.7%,102%
CC1CN=C(c2cccc(-c3ccc(-c4ccccc4)o3)c2)N1 (configuration not stated),-31.8% (active),50.8%,-75.8% (active),-40.6% (active),-57.2% (active),–,-65.4% (active),-8.35% (active)
CC(C)c1ccc(NC(=O)Nc2ccc(NC(=O)c3ccccc3N)cc2)cc1,38.2%,77%,46.5%,54.1%,31.6%,–,23.5%,29.8%
C[C@@H]1CC[C@@]2(OC1)O[C@H]1C[C@H]3[C@@H]4CC=C5C[C@@H](O[C@@H]6O[C@H](CO)[C@@H](O[C@@H]7O[C@@H](CO)[C@H](O)[C@H]7O)[C@H](O)[C@H]6O[C@@H]6O[C@@H](C)[C@H](O)[C@@H](O)[C@H]6O)CC[C@]5(C)[C@H]4CC[C@]3(C)[C@H]1[C@@H]2C,-22.6% (active),-59.4% (active),-92.8% (active),-86.4% (active),-87.9% (active),–,-75.9% (active),-90.6% (active)
Cc1nc2sc(C(=O)Nc3ccccc3)c(N)c2cc1C(=O)/C=C/c1ccccc1,1.62% (active),-7.07% (active),-38.2% (active),-37.6% (active),3.7% (active),–,-80.5% (active),-42.1% (active)
C=C1C(=O)O[C@H]2[C@H]1CC/C(COC(=O)NCCCCCCCCNC(=O)OC/C1=C/CC[C@@]3(C)O[C@H]3[C@H]3OC(=O)C(=C)[C@@H]3CC1)=C\CC[C@@]1(C)O[C@@H]21,-45.7% (active),-88.2% (active),-89.9% (active),-74.7% (active),-55.2% (active),-79.2% (active),-65.5% (active),-43.9% (active)
CCn1cc(CNc2ccc(C(=O)Nc3cc4cc(OC)c(OC)cc4c(C)n3)cc2)c(C)n1,-15.4% (active),-4.64% (active),48.4%,59.9%,30%,25.4%,62.2%,23%
COc1cc2c(cc1O)[C@@]1(C)[C@H](c3ccccc3Br)OC(=O)N1CC2,65.4%,92.8%,92.1%,104%,99.1%,–,99%,89.7%
COc1ccc(C2=C/C(=C\c3ccc(Cl)cc3)C(=O)N2/N=C/c2ccc(Cl)cc2)cc1,82.1%,101%,104%,98.9%,84.5%,–,108%,90.2%
COc1ccc(/C=C/C(=O)c2ccc(NC(=O)CSc3nnc(-c4cc(-c5ccccc5)nc5ccccc45)n3-c3ccccc3)cc2)cc1,80.3%,96.3%,97.9%,96.6%,93.7%,–,107%,89.5%
Cn1cc(-c2ccc3cc(-c4ccc(CC(=O)Nc5cc(C(C)(C)C)on5)cc4)cnc3c2)cn1,34.5%,33%,17.1%,12.8%,40.8%,9.3% (active),57.8%,9.57% (active)
C=C(c1ccc(C(=O)O)cn1)c1cc2c(cc1C)C(C)(C)CCC2(C)C,81.5%,86.4%,92.6%,117%,65.6%,–,126%,86.1%
Fc1ccc2c(c1)c(-c1nc(-c3c[nH]c4ncccc34)cs1)cn2CCCN1CCOCC1,38.1%,69.5%,-17.1% (active),24.9%,22%,–,74.3%,22.5%
Cn1c(/C=C/[N+](=O)[O-])cc2ccccc21,37.4%,-43.2% (active),-21.6% (active),-70.8% (active),-50.5% (active),-74% (active),-95.1% (active),-63.8% (active)
CCOC(=O)Cn1c(=O)c2c3ccccc3n(C)c2n2nnc(-c3ccccc3)c12,95.1%,104%,99.1%,95.7%,–,–,67.8%,99.7%
Cn1cc(-c2csc(-c3cn(C)c4ccc(Br)cc34)n2)c2cnccc21,-47.3% (active),86.2%,-87.6% (active),-70% (active),-74.7% (active),–,-84.3% (active),-87.4% (active)
CCCCCSB(SCCCCC)c1ccccc1,94.3%,105%,103%,100%,–,106%,88.7%,107%
